Test [1] has as its target T1, Serine/threonine-protein kinase Nek9 (Homo sapiens) (UniProt Q8TD19).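 Note: each value is a mean percent inhibition of NEK9.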
T1 sequence (whole entry): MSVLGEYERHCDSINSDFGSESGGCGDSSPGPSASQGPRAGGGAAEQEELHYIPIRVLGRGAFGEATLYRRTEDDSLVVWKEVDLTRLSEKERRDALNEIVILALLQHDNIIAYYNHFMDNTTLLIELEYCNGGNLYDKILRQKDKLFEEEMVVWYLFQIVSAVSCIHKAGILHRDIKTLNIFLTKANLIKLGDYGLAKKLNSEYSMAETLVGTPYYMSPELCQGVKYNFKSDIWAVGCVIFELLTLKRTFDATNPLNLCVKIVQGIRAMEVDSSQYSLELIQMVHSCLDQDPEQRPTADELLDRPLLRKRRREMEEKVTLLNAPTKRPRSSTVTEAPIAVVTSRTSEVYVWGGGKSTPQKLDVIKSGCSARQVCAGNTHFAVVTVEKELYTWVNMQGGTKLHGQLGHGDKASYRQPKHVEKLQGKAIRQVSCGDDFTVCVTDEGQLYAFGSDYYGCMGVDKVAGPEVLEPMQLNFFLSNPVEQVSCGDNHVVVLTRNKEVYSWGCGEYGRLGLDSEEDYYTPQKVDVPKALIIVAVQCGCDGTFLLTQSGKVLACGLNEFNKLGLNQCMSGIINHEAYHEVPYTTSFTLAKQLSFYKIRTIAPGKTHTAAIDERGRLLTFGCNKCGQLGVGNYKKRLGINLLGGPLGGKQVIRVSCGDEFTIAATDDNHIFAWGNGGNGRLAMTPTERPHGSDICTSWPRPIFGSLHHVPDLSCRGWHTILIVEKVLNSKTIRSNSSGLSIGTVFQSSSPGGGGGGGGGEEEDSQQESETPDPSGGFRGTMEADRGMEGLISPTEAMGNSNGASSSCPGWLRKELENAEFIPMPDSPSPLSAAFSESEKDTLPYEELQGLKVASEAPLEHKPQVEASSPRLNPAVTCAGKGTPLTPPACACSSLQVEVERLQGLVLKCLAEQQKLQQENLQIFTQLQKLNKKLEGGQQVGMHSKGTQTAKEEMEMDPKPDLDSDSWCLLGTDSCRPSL
To be noted: at 1 µM.

Test [2] concerns the target Serine/threonine-protein kinase PLK1 (Homo sapiens) (UniProt P53350). The conditions noted are these: at 0.1 µM.
Test [3] shares this target. The conditions noted are these: at 1 µM.
Test [4] has as its target T2, Dual specificity protein kinase TTK (Homo sapiens) (UniProt P33981).
T2 sequence (whole entry): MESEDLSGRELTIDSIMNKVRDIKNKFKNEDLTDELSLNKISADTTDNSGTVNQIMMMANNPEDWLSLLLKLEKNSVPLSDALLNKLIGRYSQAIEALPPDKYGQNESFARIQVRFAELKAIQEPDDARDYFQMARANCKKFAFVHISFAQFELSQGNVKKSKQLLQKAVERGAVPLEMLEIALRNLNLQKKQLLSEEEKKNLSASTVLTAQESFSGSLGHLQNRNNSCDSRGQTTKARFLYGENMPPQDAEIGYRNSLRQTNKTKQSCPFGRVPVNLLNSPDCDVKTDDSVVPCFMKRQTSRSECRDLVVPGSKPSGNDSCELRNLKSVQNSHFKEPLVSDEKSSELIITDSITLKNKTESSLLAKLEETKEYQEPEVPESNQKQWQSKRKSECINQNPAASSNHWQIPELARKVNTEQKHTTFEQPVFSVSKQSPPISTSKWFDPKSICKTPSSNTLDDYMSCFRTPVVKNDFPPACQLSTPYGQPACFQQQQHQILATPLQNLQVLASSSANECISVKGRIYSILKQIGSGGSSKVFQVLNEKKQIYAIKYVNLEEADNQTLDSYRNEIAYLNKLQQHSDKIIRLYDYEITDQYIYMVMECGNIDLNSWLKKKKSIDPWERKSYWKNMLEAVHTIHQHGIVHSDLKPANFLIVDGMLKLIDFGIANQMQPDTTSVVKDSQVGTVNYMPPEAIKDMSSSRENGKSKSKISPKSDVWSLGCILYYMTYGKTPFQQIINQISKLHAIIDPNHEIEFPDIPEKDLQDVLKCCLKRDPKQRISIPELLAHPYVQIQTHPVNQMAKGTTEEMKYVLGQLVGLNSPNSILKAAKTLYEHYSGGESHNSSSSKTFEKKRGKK
To be noted: at 0.1 µM.

Test [5] has as its system T3, Receptor-type tyrosine-protein kinase FLT3 (Homo sapiens), P36888 [D835Y].
T3 sequence (whole entry): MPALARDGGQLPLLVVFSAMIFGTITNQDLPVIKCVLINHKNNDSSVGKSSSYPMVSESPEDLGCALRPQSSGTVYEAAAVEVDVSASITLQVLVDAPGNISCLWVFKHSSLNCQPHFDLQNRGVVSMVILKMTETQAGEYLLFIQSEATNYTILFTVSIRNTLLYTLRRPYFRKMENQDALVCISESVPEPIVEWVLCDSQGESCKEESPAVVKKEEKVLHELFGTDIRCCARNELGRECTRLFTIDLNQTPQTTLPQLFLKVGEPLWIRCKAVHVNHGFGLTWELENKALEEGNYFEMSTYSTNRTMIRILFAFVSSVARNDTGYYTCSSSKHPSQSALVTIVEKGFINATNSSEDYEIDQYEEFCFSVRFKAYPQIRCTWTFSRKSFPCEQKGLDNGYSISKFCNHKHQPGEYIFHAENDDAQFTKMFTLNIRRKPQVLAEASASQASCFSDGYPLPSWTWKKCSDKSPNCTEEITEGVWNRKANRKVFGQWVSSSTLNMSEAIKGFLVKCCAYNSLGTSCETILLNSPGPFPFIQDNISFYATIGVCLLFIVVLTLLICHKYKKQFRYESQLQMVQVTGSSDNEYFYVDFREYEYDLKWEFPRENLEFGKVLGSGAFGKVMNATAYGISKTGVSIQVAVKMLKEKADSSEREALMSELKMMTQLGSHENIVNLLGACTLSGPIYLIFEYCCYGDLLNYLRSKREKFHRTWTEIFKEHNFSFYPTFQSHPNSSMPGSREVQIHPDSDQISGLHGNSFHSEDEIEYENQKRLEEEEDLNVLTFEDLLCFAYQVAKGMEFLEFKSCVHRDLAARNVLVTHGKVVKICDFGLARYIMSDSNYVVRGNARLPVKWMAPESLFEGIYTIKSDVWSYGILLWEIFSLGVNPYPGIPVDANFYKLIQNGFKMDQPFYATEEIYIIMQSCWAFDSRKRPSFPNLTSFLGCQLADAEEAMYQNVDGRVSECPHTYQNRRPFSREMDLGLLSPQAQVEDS
The conditions noted are these: at 1 µM.

The target of test [6] is Vascular endothelial growth factor receptor 3 (Homo sapiens) (UniProt P35916). The conditions noted are these: at 0.1 µM.
Test [7] deals with Macrophage colony-stimulating factor 1 receptor (Homo sapiens) (UniProt P07333). The conditions noted are these: at 0.1 µM.
Test [8] shares this target. To be noted: at 1 µM.
Test [9] addresses Tyrosine-protein kinase Fyn (Homo sapiens) (UniProt P06241). To be noted: at 0.1 µM.
The target is the same in test [10]. To be noted: at 1 µM.
Test [11] deals with Tyrosine-protein kinase HCK (Homo sapiens) (UniProt P08631). The conditions noted are these: at 0.1 µM.
Test [12] shares this target. To be noted: at 1 µM.
Test [13] deals with Insulin-like growth factor 1 receptor (Homo sapiens) (UniProt P08069). The conditions noted are these: at 0.1 µM.
The target is the same in test [14]. The conditions noted are these: at 1 µM.
In test [15] the target is Insulin receptor (Homo sapiens) (UniProt P06213). To be noted: at 0.1 µM.
Test [16] has the same target. To be noted: at 1 µM.
Test [17] deals with Insulin receptor-related protein (Homo sapiens) (UniProt P14616). The conditions noted are these: at 0.1 µM.
For test [18] the target is unchanged. The conditions noted are these: at 1 µM.
Test [19] has as its target T4, Tyrosine-protein kinase ITK/TSK (Homo sapiens) (UniProt Q08881).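 Note: mean percent inhibition of ITK from the GSK PKIS screen.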
T4 sequence (whole entry): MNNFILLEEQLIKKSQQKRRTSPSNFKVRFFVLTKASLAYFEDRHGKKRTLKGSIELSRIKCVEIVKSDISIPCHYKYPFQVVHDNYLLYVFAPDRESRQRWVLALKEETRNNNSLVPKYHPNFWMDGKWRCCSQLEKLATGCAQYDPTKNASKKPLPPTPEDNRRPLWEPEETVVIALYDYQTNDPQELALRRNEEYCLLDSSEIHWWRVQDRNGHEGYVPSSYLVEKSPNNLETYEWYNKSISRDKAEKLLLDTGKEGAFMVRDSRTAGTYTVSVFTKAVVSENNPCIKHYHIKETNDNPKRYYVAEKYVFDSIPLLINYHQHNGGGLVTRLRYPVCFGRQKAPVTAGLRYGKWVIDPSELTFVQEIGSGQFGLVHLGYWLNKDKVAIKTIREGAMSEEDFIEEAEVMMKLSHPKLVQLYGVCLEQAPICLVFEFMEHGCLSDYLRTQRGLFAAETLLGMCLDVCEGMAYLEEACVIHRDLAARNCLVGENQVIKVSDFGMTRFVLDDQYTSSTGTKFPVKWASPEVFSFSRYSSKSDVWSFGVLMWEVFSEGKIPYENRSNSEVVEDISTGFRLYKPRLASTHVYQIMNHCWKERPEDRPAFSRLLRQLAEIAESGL
To be noted: at 0.1 µM.

The target of test [20] is Vascular endothelial growth factor receptor 3 (Homo sapiens) (UniProt P35916). To be noted: at 1 µM.

Chain of Insulin receptor-related protein (Homo sapiens) (P14616 27-742 limits assumed): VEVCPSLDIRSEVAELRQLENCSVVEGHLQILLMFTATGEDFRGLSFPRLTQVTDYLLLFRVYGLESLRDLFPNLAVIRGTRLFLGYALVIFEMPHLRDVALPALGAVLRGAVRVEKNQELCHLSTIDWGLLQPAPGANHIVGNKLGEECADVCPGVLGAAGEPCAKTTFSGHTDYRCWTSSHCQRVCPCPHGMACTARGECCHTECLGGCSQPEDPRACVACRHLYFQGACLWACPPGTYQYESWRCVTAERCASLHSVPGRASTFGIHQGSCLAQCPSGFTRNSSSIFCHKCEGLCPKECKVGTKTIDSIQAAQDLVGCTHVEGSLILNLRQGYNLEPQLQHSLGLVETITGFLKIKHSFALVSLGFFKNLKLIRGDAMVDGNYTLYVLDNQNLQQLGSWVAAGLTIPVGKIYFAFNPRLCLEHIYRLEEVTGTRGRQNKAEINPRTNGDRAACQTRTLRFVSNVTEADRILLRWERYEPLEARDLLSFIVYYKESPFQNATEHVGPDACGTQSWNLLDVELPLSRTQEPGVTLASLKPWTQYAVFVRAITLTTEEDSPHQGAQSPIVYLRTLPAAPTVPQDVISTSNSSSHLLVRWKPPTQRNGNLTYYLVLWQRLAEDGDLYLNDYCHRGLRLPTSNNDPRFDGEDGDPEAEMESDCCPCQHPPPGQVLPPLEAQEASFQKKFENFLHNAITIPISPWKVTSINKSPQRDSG
Chain of Insulin receptor-related protein (Homo sapiens) (P14616 747-1297 limits assumed): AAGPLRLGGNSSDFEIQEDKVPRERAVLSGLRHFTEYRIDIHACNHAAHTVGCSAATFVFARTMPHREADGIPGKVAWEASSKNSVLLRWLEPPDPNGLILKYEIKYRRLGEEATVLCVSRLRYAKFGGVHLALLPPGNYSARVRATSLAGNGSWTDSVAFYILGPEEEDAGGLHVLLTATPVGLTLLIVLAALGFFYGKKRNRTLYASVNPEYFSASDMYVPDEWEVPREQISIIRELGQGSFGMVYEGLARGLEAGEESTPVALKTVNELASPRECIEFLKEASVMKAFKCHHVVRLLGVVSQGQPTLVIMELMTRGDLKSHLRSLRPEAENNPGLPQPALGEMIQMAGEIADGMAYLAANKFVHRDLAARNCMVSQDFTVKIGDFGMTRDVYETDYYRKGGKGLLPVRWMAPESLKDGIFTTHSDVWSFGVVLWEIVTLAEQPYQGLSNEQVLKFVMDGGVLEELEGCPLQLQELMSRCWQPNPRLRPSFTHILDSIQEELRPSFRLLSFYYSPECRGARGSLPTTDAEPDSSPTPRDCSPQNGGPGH
Chain of Macrophage colony-stimulating factor 1 receptor (Homo sapiens) (P07333 whole entry): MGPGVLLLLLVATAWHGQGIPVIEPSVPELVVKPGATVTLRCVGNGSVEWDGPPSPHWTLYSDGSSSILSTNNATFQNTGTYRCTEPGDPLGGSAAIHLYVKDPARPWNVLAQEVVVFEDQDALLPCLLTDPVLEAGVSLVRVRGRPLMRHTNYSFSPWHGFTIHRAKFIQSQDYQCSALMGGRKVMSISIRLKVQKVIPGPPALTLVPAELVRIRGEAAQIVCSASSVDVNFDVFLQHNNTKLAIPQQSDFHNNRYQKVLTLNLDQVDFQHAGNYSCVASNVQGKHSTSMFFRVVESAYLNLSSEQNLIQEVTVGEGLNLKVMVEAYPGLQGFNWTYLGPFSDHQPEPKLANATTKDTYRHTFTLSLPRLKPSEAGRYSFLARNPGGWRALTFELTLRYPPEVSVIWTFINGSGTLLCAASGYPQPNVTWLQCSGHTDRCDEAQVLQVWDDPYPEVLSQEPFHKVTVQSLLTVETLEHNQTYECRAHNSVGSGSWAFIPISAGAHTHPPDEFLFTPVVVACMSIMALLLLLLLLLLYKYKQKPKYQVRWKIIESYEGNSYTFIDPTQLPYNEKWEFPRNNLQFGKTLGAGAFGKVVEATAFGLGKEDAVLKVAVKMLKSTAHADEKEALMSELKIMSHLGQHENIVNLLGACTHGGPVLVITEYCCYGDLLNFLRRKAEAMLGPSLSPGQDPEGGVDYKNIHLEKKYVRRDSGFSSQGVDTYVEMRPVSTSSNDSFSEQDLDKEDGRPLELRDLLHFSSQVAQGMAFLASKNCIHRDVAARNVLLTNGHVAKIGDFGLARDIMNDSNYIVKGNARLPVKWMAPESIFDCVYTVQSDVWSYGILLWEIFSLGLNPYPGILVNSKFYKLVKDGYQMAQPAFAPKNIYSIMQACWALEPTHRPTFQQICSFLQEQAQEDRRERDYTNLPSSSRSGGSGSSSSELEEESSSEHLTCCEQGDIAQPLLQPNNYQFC
Chain of Tyrosine-protein kinase Fyn (Homo sapiens) (P06241 2-537 limits assumed): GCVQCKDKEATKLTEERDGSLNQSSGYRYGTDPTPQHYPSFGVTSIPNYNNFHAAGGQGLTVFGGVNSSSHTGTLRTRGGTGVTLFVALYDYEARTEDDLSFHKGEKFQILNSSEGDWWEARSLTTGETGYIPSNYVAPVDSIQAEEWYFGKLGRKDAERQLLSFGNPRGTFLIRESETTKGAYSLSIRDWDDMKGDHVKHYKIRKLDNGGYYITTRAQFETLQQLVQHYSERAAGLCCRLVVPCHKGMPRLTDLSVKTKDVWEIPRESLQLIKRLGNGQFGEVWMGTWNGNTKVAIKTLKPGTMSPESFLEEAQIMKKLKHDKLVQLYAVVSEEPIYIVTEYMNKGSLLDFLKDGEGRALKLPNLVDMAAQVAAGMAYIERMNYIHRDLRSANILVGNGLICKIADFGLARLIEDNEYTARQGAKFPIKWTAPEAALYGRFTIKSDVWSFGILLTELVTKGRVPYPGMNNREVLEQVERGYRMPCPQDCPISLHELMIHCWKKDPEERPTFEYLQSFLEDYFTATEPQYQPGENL
Chain of Insulin-like growth factor 1 receptor (Homo sapiens) (P08069 31-736 limits assumed): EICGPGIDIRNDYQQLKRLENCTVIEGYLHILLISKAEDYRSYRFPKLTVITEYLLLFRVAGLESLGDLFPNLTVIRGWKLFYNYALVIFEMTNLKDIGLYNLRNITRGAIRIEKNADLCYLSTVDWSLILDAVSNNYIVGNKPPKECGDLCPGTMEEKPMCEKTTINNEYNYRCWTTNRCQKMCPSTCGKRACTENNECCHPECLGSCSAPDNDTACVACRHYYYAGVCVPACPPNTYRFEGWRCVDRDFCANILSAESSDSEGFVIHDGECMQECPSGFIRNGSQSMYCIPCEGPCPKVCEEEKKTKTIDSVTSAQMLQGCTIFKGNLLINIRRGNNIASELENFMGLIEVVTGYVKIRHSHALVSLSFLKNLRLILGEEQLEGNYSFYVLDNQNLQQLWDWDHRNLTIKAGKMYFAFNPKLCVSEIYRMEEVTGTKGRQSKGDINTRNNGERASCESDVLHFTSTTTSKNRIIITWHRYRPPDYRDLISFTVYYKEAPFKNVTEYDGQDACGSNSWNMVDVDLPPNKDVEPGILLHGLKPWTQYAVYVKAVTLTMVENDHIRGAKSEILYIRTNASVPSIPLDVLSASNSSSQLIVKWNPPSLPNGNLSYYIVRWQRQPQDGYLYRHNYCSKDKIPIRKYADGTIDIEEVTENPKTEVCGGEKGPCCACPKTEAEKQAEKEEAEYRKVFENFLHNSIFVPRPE
Chain of Insulin-like growth factor 1 receptor (Homo sapiens) (P08069 741-1367 limits assumed): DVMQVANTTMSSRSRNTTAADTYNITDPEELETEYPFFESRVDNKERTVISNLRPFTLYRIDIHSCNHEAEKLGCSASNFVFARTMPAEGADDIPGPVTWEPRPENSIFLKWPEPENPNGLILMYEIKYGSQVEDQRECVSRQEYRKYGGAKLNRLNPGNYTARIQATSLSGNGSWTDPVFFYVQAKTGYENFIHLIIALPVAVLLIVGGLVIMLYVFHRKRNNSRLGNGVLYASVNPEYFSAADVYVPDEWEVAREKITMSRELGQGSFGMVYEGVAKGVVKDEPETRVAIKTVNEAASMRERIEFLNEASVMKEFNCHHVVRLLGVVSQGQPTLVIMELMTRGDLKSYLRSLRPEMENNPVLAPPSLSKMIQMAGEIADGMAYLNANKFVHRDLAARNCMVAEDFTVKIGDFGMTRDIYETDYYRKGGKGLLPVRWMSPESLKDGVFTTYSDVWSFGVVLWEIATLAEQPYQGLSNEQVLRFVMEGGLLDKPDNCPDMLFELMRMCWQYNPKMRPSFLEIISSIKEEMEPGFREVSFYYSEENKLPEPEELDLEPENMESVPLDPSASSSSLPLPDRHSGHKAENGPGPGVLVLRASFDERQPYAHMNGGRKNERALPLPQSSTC
Chain of Serine/threonine-protein kinase PLK1 (Homo sapiens) (P53350 whole entry): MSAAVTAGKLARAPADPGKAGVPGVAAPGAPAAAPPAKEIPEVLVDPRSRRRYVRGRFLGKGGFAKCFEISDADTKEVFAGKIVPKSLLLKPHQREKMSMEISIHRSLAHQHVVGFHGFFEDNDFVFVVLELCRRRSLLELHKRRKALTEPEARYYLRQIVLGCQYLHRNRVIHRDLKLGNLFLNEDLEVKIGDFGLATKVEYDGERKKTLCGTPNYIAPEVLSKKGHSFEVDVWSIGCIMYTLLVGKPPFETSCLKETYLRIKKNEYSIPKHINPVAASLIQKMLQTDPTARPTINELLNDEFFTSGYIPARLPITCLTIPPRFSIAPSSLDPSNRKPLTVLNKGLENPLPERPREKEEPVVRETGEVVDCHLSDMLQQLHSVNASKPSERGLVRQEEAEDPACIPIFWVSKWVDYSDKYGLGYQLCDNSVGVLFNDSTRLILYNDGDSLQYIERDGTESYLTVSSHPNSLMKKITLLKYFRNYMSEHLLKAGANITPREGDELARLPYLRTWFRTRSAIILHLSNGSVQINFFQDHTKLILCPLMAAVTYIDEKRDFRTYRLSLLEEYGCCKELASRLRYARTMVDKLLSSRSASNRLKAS

The inhibition is the relative decrease from the control value, in per cent. Consider `Cc1nnc(-c2ccc(C)c(-c3ccc(C(=O)NCc4ccc(Cl)cc4)cc3)c2)o1`, for which the inhibition is 11.6% in test [1]; 3.2% in [2]; 4.52% in [3]; 11.7% in [4]; -0.11% in test [5]; -5.22% in test [6]. Moreover, the inhibition is 2.43% in test [7]; 0.83% in [8]; -2.42% in [9]; -1.62% in test [10]; 4.39% in test [11]; 5.02% in test [12]. Besides, the inhibition was -3.42% in [13]; -3.35% in test [14]; 5.65% in [15]; 6.19% in [16]; 1.93% in [17]; 1.98% in [18]. Moreover, the inhibition in test [19] was -2.09%.
As for `COc1cc2ncn(-c3cc(OCCc4ccccc4)c(C(N)=O)s3)c2cc1OC`, the inhibition was 6.63% in [1]; 1.17% in test [4]; 1.07% in test [5]; 1.49% in test [6]; 21% in test [20]; -0.81% in [7]. Further, the inhibition was determined as 4.7% in test [8]; 2.91% in test [9]; 2.86% in test [10]; 2.34% in test [11]; 11.2% in test [12]; 1.99% in [13]. Moreover, the inhibition in test [14] is 2.07%; in test [15] it was 2.51%; in [16] it was 0.56%; in [17], 2.17%; in test [18], 2.64%; in [19], 1.33%.
As for `COc1cc2ncn(-c3cc(OCc4cccs4)c(C(N)=O)s3)c2cc1OC`, the inhibition was 28.4% in test [1]; 4.76% in [4]; 1.62% in test [5]; -6.1% in [6]; 34.7% in test [20]; 1.28% in [7]. Also, the inhibition was 11.7% in test [8]; -2.3% in [9]; 10.6% in [10]; 4.48% in test [11]; 23.4% in [12]; -8.52% in test [13]. Also, the inhibition was -6.38% in [14]; -0.44% in test [15]; 2.03% in test [16]; 0.43% in [17]; 1.63% in test [18]; -1% in [19].
Turning to `COc1ccc2cc(-c3c(-c4ccncc4)nc(-c4ccc([S+](C)[O-])cc4C)n3C)ccc2c1` (stereo not drawn), the inhibition in test [1] is -2.02%; in [2], -0.27%; in [3], -0.2%; in [4], -1.41%; in [5], 4.56%; in [6], 2.68%. For the same molecule, the inhibition in [20] is 9.41%; in test [9], 1.51%; in test [10], 1.8%; in test [11], -0.56%; in test [12], 4.6%; in [13], 0.87%. Further, the inhibition in test [14] is 1.27%; in [15], 0.15%; in test [16], 2.57%; in test [17], -0.96%; in [18], 1.18%; in test [19], 0.02%.

These data come from ChEMBL document CHEMBL1961873, “Compounds: GSK PKIS; Assays: Nanosyn kinase panel” (2012).
